From PubChem BioAssay (NCI) come the findings set out here.

Test systems include NCI-H23 lung; NCI-H226 lung; NCI-H322M lung; HOP-62 NSCLC; NCI-H460 lung; HOP-92 NSCLC; NCI-H522 lung; A549/ATCC NSCLC; 786-0 renal; COLO 205 colon; DU-145 prostate; K-562 leukemia; MDA-MB-231 breast; RXF 393 renal; SF-268 CNS; SF-295 CNS; SF-539 CNS; UACC-257 melanoma; M14 melanoma; MALME-3M melanoma.
What all share (test): NCI-60 one-dose screen, 48 h (100 = growth as untreated, 0 = no growth, -100 = all killed)
Holding throughout (conditions): 10 µM

Compounds without any hit were thinned out: in the full panel of roughly 83,000, 20% have a hit.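 Single-concentration screen, 48 h exposure, 96-well plates. Endpoint: percent growth. Below 10 = active.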 Unmarked numbers belong to inactive results. Calls of active or inactive are those of the source.

As to `C#CCNCCCN1C(=O)c2ccc3c4c(ccc(c24)C1=O)C(=O)N(CCCNCC#C)C3=O`, the growth with NCI-H23 lung is -45% (active); in the assay with NCI-H226 lung, -48.6% (active); in the assay on NCI-H322M lung, -94.4% (active); in the assay with HOP-62 NSCLC, -67.8% (active); in the assay on NCI-H460 lung it was -78.5% (active); with HOP-92 NSCLC, -26.3% (active). The growth with NCI-H522 lung was -78.4% (active); in the assay on A549/ATCC NSCLC, -72.3% (active); with 786-0 renal, -56.9% (active); with COLO 205 colon it was -86.7% (active); in the assay with DU-145 prostate it was -98.8% (active); in the assay on K-562 leukemia, -4.82% (active). Besides, the growth in the assay with MDA-MB-231 breast was 0.356% (active); in the assay on RXF 393 renal, -91.4% (active); with SF-268 CNS it was -26.4% (active); in the assay on SF-295 CNS, -82.9% (active); in the assay on SF-539 CNS, -97% (active); in the assay with UACC-257 melanoma, -87.8% (active). Besides, in the assay on M14 melanoma, the growth was -91% (active).
For the compound `COc1ccc(-c2csc(-c3cc(Cl)cc(Cl)c3Cl)n2)cc1`, the growth with NCI-H23 lung was 91.4%; with NCI-H226 lung, 88.9%; with NCI-H322M lung, 98.6%; in the assay on HOP-62 NSCLC, 91.1%; with NCI-H460 lung, 97.9%; with HOP-92 NSCLC, 85.8%. In addition, the growth is 81.8% with NCI-H522 lung; 54.5% in the assay with A549/ATCC NSCLC; 111% with 786-0 renal; 91.6% with COLO 205 colon; 99.8% in the assay on DU-145 prostate; 83.9% in the assay with K-562 leukemia. Also, the growth in the assay on MALME-3M melanoma was 77.7%; in the assay on MDA-MB-231 breast, 73.6%; in the assay with SF-268 CNS, 97.1%; in the assay on SF-295 CNS, 103%; with SF-539 CNS, 94.8%; in the assay on UACC-257 melanoma, 46.2%. In addition, the growth with M14 melanoma was 97.7%.
As to `CC(=O)CS(C)(=O)=O`, the growth in the assay on NCI-H23 lung was 102%; in the assay with NCI-H226 lung it was 101%; in the assay with NCI-H322M lung, 113%; in the assay on HOP-62 NSCLC it was 106%; in the assay with NCI-H460 lung, 114%; in the assay with HOP-92 NSCLC, 98.5%. In addition, the growth in the assay with NCI-H522 lung was 93.7%; in the assay on A549/ATCC NSCLC, 96.7%; with 786-0 renal, 106%; in the assay on COLO 205 colon, 106%; in the assay on DU-145 prostate, 106%; in the assay with K-562 leukemia it was 102%. Moreover, the growth with MDA-MB-231 breast is 108%; with RXF 393 renal, 111%; with SF-268 CNS it was 104%; in the assay on SF-295 CNS, 115%; with SF-539 CNS, 109%; in the assay on UACC-257 melanoma, 96.4%. Also, the growth in the assay on M14 melanoma is 108%.
Turning to `O=C(COCc1c(-c2ccccc2)no[n+]1[O-])Nc1nc(-c2ccc(Cl)cc2)cs1`, the growth is 93.6% in the assay with NCI-H23 lung; 90.4% in the assay on NCI-H226 lung; 104% in the assay with NCI-H322M lung; 96.5% in the assay with HOP-62 NSCLC; 106% in the assay on NCI-H460 lung; 86.8% with HOP-92 NSCLC. For the same compound, the growth with NCI-H522 lung is 81.1%; with A549/ATCC NSCLC, 105%; in the assay on 786-0 renal it was 120%; in the assay on COLO 205 colon, 113%; with DU-145 prostate it was 109%; in the assay with K-562 leukemia it was 108%. The growth was 97.8% with MALME-3M melanoma; 99.9% in the assay with MDA-MB-231 breast; 112% in the assay on RXF 393 renal; 97.9% in the assay with SF-268 CNS; 101% in the assay on SF-295 CNS; 109% with SF-539 CNS. In addition, the growth in the assay on UACC-257 melanoma was 96.5%; in the assay on M14 melanoma, 108%.
`[O-]c1c[n+](-c2ccc(Cl)cc2)no1`: the growth in the assay with NCI-H23 lung was 106%; with NCI-H226 lung it was 103%; with NCI-H322M lung it was 94.1%; in the assay with HOP-62 NSCLC, 91.3%; in the assay on NCI-H460 lung, 101%; with HOP-92 NSCLC, 83.8%. Also, the growth in the assay on NCI-H522 lung is 122%; in the assay on A549/ATCC NSCLC it was 108%; with 786-0 renal, 108%; in the assay with COLO 205 colon it was 103%; in the assay with DU-145 prostate, 107%; in the assay with K-562 leukemia it was 106%. The growth in the assay on MDA-MB-231 breast is 80.1%; with RXF 393 renal, 116%; in the assay with SF-268 CNS, 100%; with SF-295 CNS it was 112%; in the assay with SF-539 CNS it was 119%; in the assay on UACC-257 melanoma, 104%.
As for `O=C(O)c1cc(C(F)(F)F)cc(C(F)(F)F)c1`, the growth in the assay on NCI-H23 lung is 101%; in the assay on NCI-H226 lung, 111%; in the assay on NCI-H322M lung, 102%; in the assay on HOP-62 NSCLC, 103%; with NCI-H460 lung, 107%; in the assay with HOP-92 NSCLC, 121%. Besides, the growth in the assay with NCI-H522 lung is 102%; in the assay on A549/ATCC NSCLC it was 101%; in the assay on 786-0 renal, 93.7%; with COLO 205 colon, 113%; with DU-145 prostate, 116%; in the assay with K-562 leukemia, 95.2%. In addition, the growth in the assay on MDA-MB-231 breast was 104%; in the assay on RXF 393 renal it was 105%; in the assay with SF-268 CNS, 106%; in the assay with SF-295 CNS, 102%; with SF-539 CNS it was 105%; with UACC-257 melanoma, 101%. The growth in the assay on M14 melanoma was 91.1%.
As to `CN(C)CCCN1c2ccccc2Sc2ccc(C(F)(F)F)cc21`, the growth with NCI-H23 lung is 47%; in the assay on NCI-H226 lung it was 54.7%; in the assay on NCI-H322M lung, 37.1%; in the assay with HOP-62 NSCLC, 37.2%; in the assay on NCI-H460 lung, 13.8%; in the assay on HOP-92 NSCLC, -9.96% (active). Besides, the growth in the assay on NCI-H522 lung was -15.2% (active); in the assay with A549/ATCC NSCLC it was 53.3%; with 786-0 renal it was 9.65% (active); with COLO 205 colon it was -77.8% (active); in the assay with DU-145 prostate, 50.3%; in the assay on K-562 leukemia it was -46.2% (active). Also, the growth in the assay on MALME-3M melanoma was -80.6% (active); in the assay with MDA-MB-231 breast, 4.03% (active); in the assay on SF-268 CNS it was 16.8%; in the assay on SF-295 CNS, -2.18% (active); with SF-539 CNS it was 3.74% (active); with UACC-257 melanoma it was 6.53% (active). Moreover, in the assay on M14 melanoma, the growth is -84.6% (active).
For `COc1ccc(C2=NNC(c3sc(Cl)nc3Cl)C2)cc1` (stereo not drawn), the growth with NCI-H23 lung was 93.7%; with NCI-H226 lung, 54.4%; in the assay with NCI-H322M lung it was 90.3%; with HOP-62 NSCLC, 72.5%; in the assay with NCI-H460 lung, 103%; in the assay with HOP-92 NSCLC, 75.2%. Also, the growth in the assay on NCI-H522 lung is 9.05% (active); in the assay on A549/ATCC NSCLC, 94.7%; in the assay with 786-0 renal, 99.2%; in the assay with COLO 205 colon, 63.1%; in the assay on DU-145 prostate, 86.6%; in the assay on K-562 leukemia it was 7.31% (active). In addition, the growth is 74.3% in the assay with MALME-3M melanoma; 67.3% with MDA-MB-231 breast; 71.7% in the assay on RXF 393 renal; 73% in the assay on SF-268 CNS; 102% with SF-295 CNS; 110% in the assay with SF-539 CNS. Further, the figures for the growth with UACC-257 melanoma and in the assay with M14 melanoma were 94% and 59.7%, respectively.
